{
  "source": "PubChem BioAssay (NCI)",
  "note": "This is part of a sample that, as a whole, favours compounds with a hit. Of some 79,000 tested, about 15% had one in any assay. Values without a mark were called inactive. No stated cut-off is given here; in the data, active means growth inhibition above about 70%; inactive means the rest.",
  "data": [
    {"experiment": "NCI Yeast Anticancer Drug Screen. Data for the cln2 rad14 strain (AID 165);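 further: 0% = growth equal to vehicle treated cultures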", "conditions": "S. cerevisiae cln2 rad14 strain, at 50.0 µM, hits give high values", "in_short": "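Each compound was tested on cln2 rad14 yeast. Inhibition of growth was calculated against vehicle-exposed controls.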", "units": {"growth inhibition": "%"}, "values": [
      {"molecule": "CC(CCC(=O)O)(CCC(=O)O)[N+](=O)[O-]", "growth inhibition": -6.6},
      {"molecule": "CC(c1ccc([N+](=O)[O-])cc1)n1cnc2c(N(CCO)CCO)ncnc21", "note": "(stereo not given)", "growth inhibition": -3.7},
      {"molecule": "C=CCC12CCC(=O)[C@@]1(C)CC=C(O)C2=O", "note": "(stereo not given in full)", "growth inhibition": -18.2},
      {"molecule": "C=C(C)C1CCC2(C=O)CCC3(C)C(CCC4C5(C)CCC(O)C(C)(C)C5CCC43C)C12", "note": "(stereo not given)", "growth inhibition": 15.8},
      {"molecule": "Cc1cccc(Cl)c1NC1=NCCN1C(=O)CC(=O)c1ccccc1", "growth inhibition": 12.8},
      {"molecule": "CC(=O)NCCc1[nH]cnc1N=Nc1ccc(Br)cc1", "growth inhibition": -6.15},
      {"molecule": "CN(C)c1nc2ccc(Cl)cc2c(=O)[nH]1", "growth inhibition": 3.55},
      {"molecule": "C/C=C1\\CN2CCc3c([nH]c4ccccc34)C2C=C1CCO", "note": "(stereo not given)", "growth inhibition": -13.2},
      {"molecule": "COc1ccccc1C(=O)C(CN(C)C)CN(C)C", "growth inhibition": 15.3},
      {"molecule": "Cc1ccc(NC(=O)C(=O)C(C(=O)c2ccc3ccccc3c2)C2OC(=O)c3ccccc32)c(C)c1", "note": "(stereo not given)", "growth inhibition": 11.2},
      {"molecule": "COC(=O)c1ccc(CS(=O)(=O)c2ccccc2)cc1", "growth inhibition": 7.1},
      {"molecule": "NNS(=O)(=O)c1cccc(S(=O)(=O)NN)c1", "growth inhibition": -4.25},
      {"molecule": "COc1ccc(/C=C/C(=O)C(C)(C)CN(C)CCN(C)C)cc1", "growth inhibition": -7.65},
      {"molecule": "N#CC(C#N)=C(N)/C(C#N)=C/c1ccc(O)c(O)c1", "growth inhibition": 3.7},
      {"molecule": "O=C(Cc1ccccc1)NNC(=O)Nc1ccccc1", "growth inhibition": -26.6},
      {"molecule": "CN(C)Cc1cc(C(=O)O)ccc1O", "growth inhibition": -29},
      {"molecule": "Cc1cc(C)c2ccc(NN=O)nc2n1", "growth inhibition": 19.1},
      {"molecule": "BrC/C(=N\\N1CCCCC1)c1ccc(Br)cc1", "growth inhibition": 24.6},
      {"molecule": "CC1CN(CC2COc3ccccc3O2)C(C)CN1", "note": "(stereo not given)", "growth inhibition": 58.5},
      {"molecule": "O=C([O-])C(=O)[N-]CCC[N-]C(=O)C(=O)[N-]CCC[N-]C(=O)C(=O)[O-].[Cu+2].[Cu+2].[Na+]", "growth inhibition": -21.8},
      {"molecule": "CC(C)(C)N=Cc1ccccc1[O-].CC(C)(C)N=Cc1ccccc1[O-].[Co+2]", "growth inhibition": 0.25},
      {"molecule": "CN(C)c1ccc(/C=C/c2ccccc2)cc1", "growth inhibition": -15.1},
      {"molecule": "COc1cc2c(cc1OC)C(=O)/C(=C/c1ccccc1)CC2", "growth inhibition": 11.8},
      {"molecule": "O=C(O)c1cccc(O)c1C(=O)O", "growth inhibition": 21.2},
      {"molecule": "CCOC(=O)/C=C/CC1CCNC1", "note": "(stereo not given)", "growth inhibition": -52},
      {"molecule": "COc1ccc(C2=C/C(=C/c3ccc(N(CCC#N)CCC#N)cc3)C(=O)O2)cc1", "growth inhibition": -18.2},
      {"molecule": "O=C(Cl)c1ccc2c(c1)C(=O)NC2=O", "growth inhibition": 8.95},
      {"molecule": "COc1cc(C(=O)NC2CCc3cc(OC)c(OC)c(OC)c3-c3ccc(OC)c(=O)cc32)cc(OC)c1OC", "note": "(stereo not given)", "growth inhibition": 12.2},
      {"molecule": "CCCCCCC(/C=N\\N=C\\c1ccco1)=C\\c1ccccc1", "growth inhibition": 2.75},
      {"molecule": "NC(=O)c1ncn(C2OC(CO)C(O)C2O)c1NC=O", "note": "(stereo not given)", "growth inhibition": 7.6},
      {"molecule": "COC(=O)C1CCC(C(=O)OC)CC1", "note": "(stereo not given)", "growth inhibition": -1.15},
      {"molecule": "CCN(CC)CCN(C)c1ccccc1", "growth inhibition": -1.05},
      {"molecule": "CCc1nc2ccccc2cc1C", "growth inhibition": -19.6},
      {"molecule": "CCOC(OC(C)=O)[C@@H]1C=C[C@H](C)N(c2ccc([N+](=O)[O-])cc2)O1", "note": "(stereo not given in full)", "growth inhibition": 18.1},
      {"molecule": "COc1cc(NCC(C#N)C#N)ccc1N=Nc1ccc([N+](=O)[O-])cc1", "growth inhibition": 18.8},
      {"molecule": "NC(N)=NS(=O)(=O)c1ccc(Nc2c3ccccc3nc3c(C(=O)N4CCN(CCO)CC4)cccc23)cc1", "growth inhibition": 22.4},
      {"molecule": "O=C(O)c1c2ccccc2nc2c1sc1ccccc12", "growth inhibition": -63.6},
      {"molecule": "COc1ccc(C2Cc3cc(OC)c(OC)cc3C(c3ccccc3)N2)cc1OC", "note": "(stereo not given)", "growth inhibition": 12.5},
      {"molecule": "OC(c1nc2ccccc2s1)(C(F)(F)F)C(F)(F)F", "growth inhibition": 18.4},
      {"molecule": "Cc1ccc(C2OC(N)=C(O)C2=O)cc1", "note": "(stereo not given)", "growth inhibition": -26.4}
    ]},
    {"experiment": "NCI Yeast Anticancer Drug Screen. Data for the bub3 strain (AID 167)", "conditions": "S. cerevisiae bub3 mutant strain, at 50.0 µM, hits give high values", "in_short": "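Inhibition values come from growth of compound-treated mutant yeast normalised to vehicle-treated controls.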", "units": {"growth inhibition": "%"}, "values": [
      {"molecule": "CC(CCC(=O)O)(CCC(=O)O)[N+](=O)[O-]", "growth inhibition": 12.6},
      {"molecule": "CC(c1ccc([N+](=O)[O-])cc1)n1cnc2c(N(CCO)CCO)ncnc21", "note": "(stereo not given)", "growth inhibition": -12.2},
      {"molecule": "C=CCC12CCC(=O)[C@@]1(C)CC=C(O)C2=O", "note": "(stereo not given in full)", "growth inhibition": 0.6},
      {"molecule": "C=C(C)C1CCC2(C=O)CCC3(C)C(CCC4C5(C)CCC(O)C(C)(C)C5CCC43C)C12", "note": "(stereo not given)", "growth inhibition": 26},
      {"molecule": "Cc1cccc(Cl)c1NC1=NCCN1C(=O)CC(=O)c1ccccc1", "growth inhibition": 2.05},
      {"molecule": "CC(=O)NCCc1[nH]cnc1N=Nc1ccc(Br)cc1", "growth inhibition": 52.1},
      {"molecule": "CN(C)c1nc2ccc(Cl)cc2c(=O)[nH]1", "growth inhibition": -17.9},
      {"molecule": "C/C=C1\\CN2CCc3c([nH]c4ccccc34)C2C=C1CCO", "note": "(stereo not given)", "growth inhibition": -41.1},
      {"molecule": "COc1ccccc1C(=O)C(CN(C)C)CN(C)C", "growth inhibition": -23.3},
      {"molecule": "Cc1ccc(NC(=O)C(=O)C(C(=O)c2ccc3ccccc3c2)C2OC(=O)c3ccccc32)c(C)c1", "note": "(stereo not given)", "growth inhibition": 34.9},
      {"molecule": "COC(=O)c1ccc(CS(=O)(=O)c2ccccc2)cc1", "growth inhibition": 14.7},
      {"molecule": "NNS(=O)(=O)c1cccc(S(=O)(=O)NN)c1", "growth inhibition": 5.35},
      {"molecule": "COc1ccc(/C=C/C(=O)C(C)(C)CN(C)CCN(C)C)cc1", "growth inhibition": -5.25},
      {"molecule": "N#CC(C#N)=C(N)/C(C#N)=C/c1ccc(O)c(O)c1", "growth inhibition": 2.4},
      {"molecule": "O=C(Cc1ccccc1)NNC(=O)Nc1ccccc1", "growth inhibition": 2.5},
      {"molecule": "CN(C)Cc1cc(C(=O)O)ccc1O", "growth inhibition": 2.85},
      {"molecule": "Cc1cc(C)c2ccc(NN=O)nc2n1", "growth inhibition": 13.2},
      {"molecule": "BrC/C(=N\\N1CCCCC1)c1ccc(Br)cc1", "growth inhibition": 16.6},
      {"molecule": "CC1CN(CC2COc3ccccc3O2)C(C)CN1", "note": "(stereo not given)", "growth inhibition": 53.4},
      {"molecule": "O=C([O-])C(=O)[N-]CCC[N-]C(=O)C(=O)[N-]CCC[N-]C(=O)C(=O)[O-].[Cu+2].[Cu+2].[Na+]", "growth inhibition": -7.7},
      {"molecule": "CC(C)(C)N=Cc1ccccc1[O-].CC(C)(C)N=Cc1ccccc1[O-].[Co+2]", "growth inhibition": 3.6},
      {"molecule": "CN(C)c1ccc(/C=C/c2ccccc2)cc1", "growth inhibition": -16.2},
      {"molecule": "COc1cc2c(cc1OC)C(=O)/C(=C/c1ccccc1)CC2", "growth inhibition": 37},
      {"molecule": "O=C(O)c1cccc(O)c1C(=O)O", "growth inhibition": 0.75},
      {"molecule": "CCOC(=O)/C=C/CC1CCNC1", "note": "(stereo not given)", "growth inhibition": -1.5},
      {"molecule": "COc1ccc(C2=C/C(=C/c3ccc(N(CCC#N)CCC#N)cc3)C(=O)O2)cc1", "growth inhibition": -3.05},
      {"molecule": "O=C(Cl)c1ccc2c(c1)C(=O)NC2=O", "growth inhibition": -5.95},
      {"molecule": "COc1cc(C(=O)NC2CCc3cc(OC)c(OC)c(OC)c3-c3ccc(OC)c(=O)cc32)cc(OC)c1OC", "note": "(stereo not given)", "growth inhibition": 0.05},
      {"molecule": "CCCCCCC(/C=N\\N=C\\c1ccco1)=C\\c1ccccc1", "growth inhibition": 16.9},
      {"molecule": "NC(=O)c1ncn(C2OC(CO)C(O)C2O)c1NC=O", "note": "(stereo not given)", "growth inhibition": 9.85},
      {"molecule": "COC(=O)C1CCC(C(=O)OC)CC1", "note": "(stereo not given)", "growth inhibition": -9},
      {"molecule": "CCN(CC)CCN(C)c1ccccc1", "growth inhibition": -0.1},
      {"molecule": "CCc1nc2ccccc2cc1C", "growth inhibition": 1.1},
      {"molecule": "CCOC(OC(C)=O)[C@@H]1C=C[C@H](C)N(c2ccc([N+](=O)[O-])cc2)O1", "note": "(stereo not given in full)", "growth inhibition": 42.6},
      {"molecule": "COc1cc(NCC(C#N)C#N)ccc1N=Nc1ccc([N+](=O)[O-])cc1", "growth inhibition": 12.7},
      {"molecule": "NC(N)=NS(=O)(=O)c1ccc(Nc2c3ccccc3nc3c(C(=O)N4CCN(CCO)CC4)cccc23)cc1", "growth inhibition": -5},
      {"molecule": "O=C(O)c1c2ccccc2nc2c1sc1ccccc12", "growth inhibition": -1.45},
      {"molecule": "COc1ccc(C2Cc3cc(OC)c(OC)cc3C(c3ccccc3)N2)cc1OC", "note": "(stereo not given)", "growth inhibition": -1.25},
      {"molecule": "OC(c1nc2ccccc2s1)(C(F)(F)F)C(F)(F)F", "growth inhibition": -13},
      {"molecule": "Cc1ccc(C2OC(N)=C(O)C2=O)cc1", "note": "(stereo not given)", "growth inhibition": 1.85}
    ]}
  ]
}
